Source: PubChem BioAssay (NCI)
About 79,000 compounds went through this panel and 15% of them were active in at least one assay; those are over-represented in the sample as a whole. Unmarked numbers belong to inactive results. Active and inactive are the calls of the source. Rule as the data show it: active = growth inhibition above about 70%; inactive = the rest.

Columns and labels:
[1] = NCI Yeast Anticancer Drug Screen. Data for the rad50 strain (AID 155);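 also: 0% = growth of vehicle-only cultures of the same strain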; settings: S. cerevisiae rad50 strain growth inhibition; at 50.0 µM; stronger effect = higher value
How it was run: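 DNA repair mutant yeast, compound exposure, growth read-out; inhibition is taken relative to vehicle.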

[2] = NCI Yeast Anticancer Drug Screen. Data for the mec2-1 strain (AID 157); settings: S. cerevisiae mec2-1 strain, at 50.0 µM, stronger effect = higher value
How it was run: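 Cells of the genetically defined mec2-1 yeast strain are incubated with test compound. Inhibition of growth is calculated against vehicle-treated controls.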

[3] = NCI Yeast Anticancer Drug Screen. Data for the sgs1 mgt1 strain (AID 161);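 also: 0% = growth of cultures given vehicle only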; settings: S. cerevisiae sgs1 mgt1 strain, at 50.0 µM, stronger effect = higher value
How it was run: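 Genetically altered yeast, compound exposure, growth inhibition relative to vehicle.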

[4] = NCI Yeast Anticancer Drug Screen. Data for the cln2 rad14 strain (AID 165);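 also: 0% = growth equal to vehicle treated cultures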; settings: S. cerevisiae cln2 rad14 strain, at 50.0 µM, stronger effect = higher value
How it was run: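 The screen exposed genetically defined yeast (cln2 rad14) to test compounds and scored growth inhibition relative to vehicle-treated controls.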

[5] = NCI Yeast Anticancer Drug Screen. Data for the bub3 strain (AID 167); settings: S. cerevisiae bub3 mutant strain, at 50.0 µM, stronger effect = higher value
How it was run: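 In this screen, a yeast mutant lacking normal mitotic checkpoint function is challenged with compound. Relative growth versus vehicle gives the inhibition value.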

[6] = NCI Yeast Anticancer Drug Screen. Data for the mlh1 rad18 strain (AID 175); settings: S. cerevisiae mlh1 rad18 strain growth inhibition; at 50.0 µM; stronger effect = higher value
How it was run: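 Compound-treated yeast growth, normalised to vehicle controls. Strain bears defined DNA repair mutations.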

Structure (SMILES) | growth inhibition [1] | growth inhibition [2] [%] | growth inhibition [3] | growth inhibition [4] | growth inhibition [5] | growth inhibition [6]
O=C(CCl)OCC(CCl)OC(=O)CCl (configuration not stated) | -3.6% | 29.1 | 37.1% | -15.2% | 41.6% | 0.6%
CC(N)C(=O)NC(C)P(=O)(O)O (configuration not stated) | 2.7% | 1.4 | -7.15% | -73% | 9.05% | 8.2%
CC1OC(OCC2OC(Oc3c(-c4ccc(O)cc4)oc4cc(O)cc(O)c4c3=O)C(OC3OC(C)C(O)C(O)C3O)C(O)C2O)C(O)C(O)C1O (configuration not stated) | -13.7% | -21.2 | -2.2% | 2.75% | -2.9% | 5.6%
Cc1onc(-c2c(F)cccc2Cl)c1C(=O)Nc1cc2cc([N+](=O)[O-])ccc2oc1=O | 12.3% | -13.7 | 2.3% | 8.15% | 2.8% | 12.5%
Cc1cc2nc(CC(=O)c3cccnc3)c(=O)[nH]c2cc1C | 0.9% | 3.05 | 12.4% | 18.3% | -8.05% | 15.8%
O=C(N/N=C/c1ccccc1)c1c(F)c(F)c(F)c(F)c1F | -27.6% | 9 | -32.9% | 12.2% | 0.6% | 0.6%
CC(=O)/C(=C/n1ccc(=O)[nH]c1=S)C(=O)Nc1ccc(Cl)cc1 | -32% | -7.6 | 4.7% | 11.7% | -20.4% | 3.4%
CNS(=O)(=O)c1c(C)cccc1CC(=O)c1ccccc1 | -4.3% | 0.65 | 12.2% | -12.8% | 14.8% | -8.2%
COc1ccc(Cc2cc3c(cc2OCC(=O)N2CCOCC2)OCO3)cc1 | -3.25% | -9.5 | -4.25% | -37.7% | 20.4% | -3.3%
C=C1CCC2[C@](C)(CCC[C@]2(C)C(=O)O)[C@@H]1CCc1ccoc1 (some centres not stated) | 70.8% (active) | 59.9 | 73% (active) | 77% (active) | 73.8% (active) | 78.8% (active)
O=[N+]([O-])c1ccc(S(=O)(=O)c2ccc(NCN3CCCCC3)cc2)cc1 | 25.1% | 6.2 | 26.9% | -3.95% | 13.7% | 17.6%
O=C(Cc1cc2c(cc1[N+](=O)[O-])OCO2)c1c[nH]c2ccc(Br)cc12 | 6.45% | -3.9 | 19.6% | 18.5% | -2.2% | 7.55%
CCCCNc1ccc([N+](=O)[O-])cc1[N+](=O)[O-] | 16.2% | -15.4 | 18.4% | 6.55% | 41.9% | -0.6%
CNC(=O)C1CCC(=O)N1CN(C(C)=O)c1ccccc1 (configuration not stated) | 3.85% | 13.9 | -12.9% | 13.7% | -13.9% | -63.5%
COc1cc2nc(C(O)C(O)c3nc4cc(OC)c(OC)cc4[nH]3)[nH]c2cc1OC (configuration not stated) | -8% | 3.35 | 19.6% | 6.85% | -1.1% | 38.7%
COC(=O)NC1(NC(=O)OC)NC(=O)c2cc(OC)c(OC)c(OC)c2N1 | 17.1% | 8.45 | 10.8% | -10.8% | -12.3% | 3.85%
Nc1ccc(-c2c[nH]c(=O)c([N+](=O)[O-])c2)cc1 | 3.5% | -6.05 | -1.35% | -28.5% | 3.5% | -6.4%
CC(C)(O)C(Cc1ccccc1)c1ccccc1 (configuration not stated) | 0.55% | 7.9 | -16.1% | -2.1% | -23.6% | 0.8%
O=C(Nc1ccc(F)cc1)Nc1ccc(I)cc1 | 13.2% | 1.15 | 5.6% | 15.4% | 17.2% | 8.95%

Structure (SMILES) | growth inhibition [1] | growth inhibition [2] [%] | growth inhibition [3] | growth inhibition [4] | growth inhibition [5] | growth inhibition [6]
COC(=O)c1cc(O)c(C(=O)OC)s1 | 3.05% | -9.75 | -0.55% | -27.9% | 14.8% | 11.2%
CN(c1ccc(C(=O)c2ccc(N(C)S(C)(=O)=O)cc2)cc1)S(C)(=O)=O | -22.6% | -27.9 | -8.05% | -2.35% | 4.5% | -6.6%
O=[N+]([O-])C1C2C=CC(C2)[C@H]1c1ccco1 (some centres not stated) | -7.85% | -15.2 | -24.7% | 20.2% | -14.8% | -4.95%
C[C@H]1S[C@H](c2c(F)cccc2F)n2c1nc1ccccc12 | 9.5% | -10.6 | 43.8% | -0.25% | 26.6% | 35%
COc1ccc2nc(CC(C)C)c3c(c2c1)-c1ccccc1C3=O | 1.35% | -8.8 | -10.2% | -12.2% | -0.35% | -12.2%
COc1ccc2c(C#N)cc3c4ccccc4ncc3c2c1 | 16.6% | 7 | -9.6% | 19.1% | -4.35% | -10.8%
CCOC(=O)C1(C(O)(C2CC2)C2(C(=O)OCC)CC2)CC1 | -9.1% | -11.6 | -12.3% | -29.9% | 13.1% | 5.45%
O=C(O)C1(C(=O)O)Cc2ccccc2C1 | -15.6% | -12.6 | -9.15% | -9.35% | 9.85% | 14.8%
Cc1nc(CCCCCCCC(=O)O)ccc1O | 6.25% | 7.25 | -10.6% | -9.35% | 0.85% | 7.3%
NNC(=S)N/N=C(\c1nc2ccc(Cl)cc2[nH]c1=O)C(O)c1cccc([N+](=O)[O-])c1 (configuration not stated) | 48.6% | 27.6 | 12% | -17.1% | 27.4% | -8.4%
CNC(=O)n1cncn1 | -10.6% | 3.35 | -9.75% | 0.1% | -2.2% | -12.7%
CC1=C(C(=O)Nc2ccccc2C)C(c2ccc(Cl)cc2)C(C(=O)Nc2ccccc2C)=C(C)N1 | -3.3% | 2.6 | -5.2% | 14.4% | -8% | 0%
CCN(CC)CCN(C(=S)Nc1ccccc1)c1ccccc1 | 5% | 28.1 | 17.6% | -10.1% | 9.5% | 27.4%
O=c1oc2ccccc2c(N2CCCCC2)c1Cl | 1.6% | 40.6 | 12.3% | 22.1% | 17.6% | 15%
Cc1ccc(NC(=O)Oc2ccccc2C(=O)OCc2ccccc2)cc1 | 5.3% | 7.1 | 6.25% | 20.1% | 8.25% | 1.25%
O=[N+]([O-])c1ccccc1C=Nc1ccc2nc(SCc3ccccc3)sc2c1 | 8.15% | 3.65 | 3.95% | 0.7% | -4% | -16.8%
COC(C[P+](Cc1ccccc1)(c1ccccc1)c1ccccc1)OC | 66.9% | -2.7 | 39% | 2.4% | 4.1% | 4.35%
COc1ccc(Nc2nc3cc(C(F)(F)F)ccc3nc2-c2ccccc2)cc1OC | 2.05% | 2.65 | -48.2% | -4.85% | -12.4% | -24.4%
